Measurements from the supplement of paper PMC13380429.
Unmarked numbers belong to inactive results.

Test system: Vero E6 infected with SARS-CoV-2
Experiment: inhibition of SARS-CoV-2 cytopathic effect; higher = more antiviral protection, active = above 15
Settings: 48 h

| Structure (SMILES) | inhibition of SARS-CoV-2 cytopathic effect (1 nM) | inhibition of SARS-CoV-2 cytopathic effect (8.33 nM) | inhibition of SARS-CoV-2 cytopathic effect (100 nM) | inhibition of SARS-CoV-2 cytopathic effect (833.33 nM) | inhibition of SARS-CoV-2 cytopathic effect (10000 nM) |
| --- | --- | --- | --- | --- | --- |
| Cc1cc2c(cc1C(F)(F)F)N(C(=O)Nc1ccc(Oc3cccnc3C)nc1)CC2 | 0.45% | 0.15% | -0.25% | 0.74% | -2.31% |
| Cc1ccc2c(=O)c3cccc(CC(=O)O)c3oc2c1C | 4.48% | 0.61% | 1.92% | -1.05% | 1.59% |
| O=C(Nc1nc2cccc(-c3ccc(CN4CCS(=O)(=O)CC4)cc3)n2n1)C1CC1 [filgotinib] | -1.13% | -1.84% | 4.15% | 3.84% | -1.27% |
| CCn1ccnc1CC1COc2ccccc2O1 (stereo not given) [imiloxan] | 2% | -0.87% | -0.32% | 4.69% | -0.13% |
| Cc1c(Cl)cccc1S(=O)(=O)Nc1nc(CC(=O)N2CCN(C)CC2)cs1 | 1.65% | 0.23% | -1.13% | 3.23% | 2.25% |
| O=C(O)COc1cccc(-c2ocnc2-c2nc(-c3ccccc3)c(-c3ccccc3)o2)c1 | -0.58% | 0.52% | 0.7% | 0% | 3.01% |
| C=C(C)[C@@H]1CC[C@]2(C(=O)O)CC[C@]3(C)[C@H](CC[C@@H]4[C@@]5(C)CC[C@H](OC(=O)CC(C)(C)C(=O)O)C(C)(C)[C@@H]5CC[C@]43C)[C@@H]12 [bevirimat-dimeglumine] | -1.52% | 0.9% | 2.72% | 0.6% | -0.27% |
| C[C@@]1(F)[C@H](O)[C@@H](CO)O[C@H]1n1ccc(N)nc1=O | 0.11% | -0.83% | -0.8% | 1.12% | 0.26% |
| Cc1cc(Nc2ccc(NC(=O)c3ccc(Nc4ccnc5ccccc45)cc3)cc2)nc(N)n1 | -1.09% | 0.62% | 2.48% | 3.69% | 20.3% (active) |
| C[C@H](/C=C/[C@H](C)C(C)(C)O)[C@H]1CC[C@H]2/C(=C/C=C3C[C@@H](O)C[C@H](O)C3)CCC[C@]12C [paricalcitol] | 0.83% | 3.37% | -0.2% | 1.21% | -0.81% |
| COc1cc([C@@H]2c3cc4c(cc3[C@@H](O[C@@H]3O[C@@H]5CO[C@@H](c6cccs6)O[C@H]5[C@H](O)[C@H]3O)[C@H]3COC(=O)[C@H]23)OCO4)cc(OC)c1O [teniposide] | 1.37% | 2.49% | 4.69% | 1.54% | -7.08% |
| CCOC(=O)c1ccc(O)cc1 [ethyl-paraben] | 0.82% | 3.38% | -1.2% | 0.24% | -1.28% |
| CC(C)(C)C#Cc1cc(N(C(=O)[C@H]2CC[C@H](C)CC2)[C@H]2CC[C@@H](O)CC2)c(C(=O)O)s1 | 1.62% | 2.19% | -0.17% | 1.33% | 1.51% |
| COC(=O)c1ccc(N2CCN(C)CC2)c(NC(=O)c2cccc(OC)c2)c1 | 6.88% | 6.06% | -2.23% | -3.85% | 1.03% |
| COc1cc2ncnc(Nc3ccc(F)c(Cl)c3)c2cc1NC(=O)/C=C/CN1CCCCC1 [dacomitinib] | -4.89% | -7.71% | -13.6% | -15.7% | -20.6% |
| OCc1cc(C(O)CNCCCCCCOCCCCc2ccccc2)ccc1O (stereo not given) [salmeterol] | 0.19% | 2.26% | 10.4% | 1.95% | -1.77% |
| Nc1c2ccccc2nc2ccccc12 [9-aminoacridine] | -6.32% | 1.57% | -3.73% | 0.13% | -28.3% |
| CN1CCCCC1CCN1c2ccccc2Sc2ccc([S+](C)[O-])cc21 (stereo not given) [mesoridazine] | -0.86% | -1.76% | -0.98% | -3.35% | -3.76% |
| O=C1c2c(O)cccc2Cc2cccc(O)c21 [anthralin] | -1.32% | -2.05% | 0.93% | -2.71% | -1.19% |
| Cl/C(=C\n1cncn1)c1ccc(Cl)cc1Cl [loreclezole] | 0.42% | -1.72% | -2.63% | -0.72% | -1.41% |

| Structure (SMILES) | inhibition of SARS-CoV-2 cytopathic effect (1 nM) | inhibition of SARS-CoV-2 cytopathic effect (8.33 nM) | inhibition of SARS-CoV-2 cytopathic effect (100 nM) | inhibition of SARS-CoV-2 cytopathic effect (833.33 nM) | inhibition of SARS-CoV-2 cytopathic effect (10000 nM) |
| --- | --- | --- | --- | --- | --- |
| CCCCCCCC/C=C/C(=O)O [trans-2-undecenoic-acid] | 0.16% | -0.12% | 1.42% | 1.97% | 1.5% |
| CN(CCOc1ccc(-c2ccc3c(c2)OCO3)cc1C(C)(C)C)CC(=O)O | 1.26% | -3.67% | -6.89% | -0.1% | -1.31% |
| CN1CCC[C@@H](CC2c3ccccc3Sc3ccccc32)C1 (racemic) [metixene] | -0.25% | 1.09% | 1.62% | -0.01% | 42.2% (active) |
| CCC(=O)Nc1cccc(Oc2nc(Nc3ccc(N4CCN(C)CC4)cc3OC)ncc2Cl)c1 | -2.36% | -1.81% | -3.83% | -2.5% | 1.78% |
| C[C@H]1[C@H](C)CC[C@]2(C(=O)O)CC[C@]3(C)C(=CC[C@@H]4[C@@]5(C)C[C@@H](O)[C@H](O)C(C)(C)[C@@H]5CC[C@]43C)[C@H]12 [corosolic-acid] | -3.62% | -0.43% | -0.51% | -4.03% | -1.21% |
| CCCCCCCCCCCCCCCCOc1nc2ccc(C)cc2c(=O)o1 [cetilistat] | 2.2% | 1.36% | -0.06% | 0.62% | 0.91% |
| CCCC(=O)O[C@]1(C(=O)CO)CC[C@H]2[C@@H]3CCC4=CC(=O)CC[C@]4(C)[C@H]3[C@@H](O)C[C@@]21C [hydrocortisone-butyrate] | -1.77% | 1.01% | 3.36% | 5.42% | 0.11% |
| CN(C)Cc1cccc(N=C(c2ccccc2)c2c(O)[nH]c3cc(C(=O)N(C)C)ccc23)c1 | 1.09% | 1.08% | 1.9% | -0.95% | -4.44% |
| O=C1c2c(O)ccc(O)c2C(=O)c2c(NCCNCCO)ccc(NCCNCCO)c21 [mitoxantrone] | 0.83% | 0.03% | -2.74% | -4.43% | -11.1% |
| C=CC(=O)c1ccc2ccccc2c1 [JAK3-inhibitor-V] | -1.46% | -1.7% | -2.73% | -2.88% | 1.9% |
| COc1cc(SC)ccc1C(=O)N1CCC(Cc2ccccc2)CC1 | 4.96% | 7.9% | 8.76% | 9.01% | 7.35% |
| CC(C)(C)c1cc(C(=O)/C(C#N)=N/Nc2cccc(Cl)c2)no1 | 1.62% | -1.2% | -0.43% | 2.18% | 11.6% |
| COC(c1ccccc1)(c1ccccc1)[C@H](Oc1nc(C)cc(C)n1)C(=O)O [ambrisentan] | -4.05% | -0.7% | -1.38% | -0.18% | -3.02% |
| Cc1cccc(Nc2cc(Cl)nc(SCC(=O)O)n2)c1C [pirinixic-acid] | -0.9% | -0.95% | -1.99% | -0.44% | 2.81% |
| Cc1ncc(C)n2nc([C@@H]3C[C@H]3c3nc4c5cccnc5ccn4c3C)nc12 | 0.4% | 0.57% | 0.67% | -1.22% | 4.45% |
| CN(C)CCCN1c2ccccc2CCc2ccccc21 [imipramine] | -4.38% | 1.76% | -1.33% | -2.74% | -4.2% |
| CC(=O)NCCCOc1ccc(C(=O)N2CCC(N3C(=O)CCc4ccccc43)CC2)cc1 | 2.92% | -2.2% | 0.95% | 1.64% | 3.15% |
| CN(C)C(=S)SC(=S)N(C)C [tetramethylthiuram-monosulfide] | -5.07% | -6.29% | -7.33% | 11.9% | 10% |
| CC[C@]12CCCN3CCc4c(n(c5ccccc45)[C@@](O)(C(=O)OC)C1)[C@@H]32 [vincamine] | 0.28% | 2.12% | 0.98% | -2.3% | -1.71% |
